# Cruzain noTriton: cruzain (T. cruzi) inhibition without detergent. P25779. AID 1476. hit rate 2.3% among 200,000. purified cruzain, Z-FR-AMC fluorescence, no detergent. Potency, µM, inactives show max response, negative = inhibition, actives largely listed as inhibitors;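 also: plate controls were enzyme without inhibitor for no effect and buffer without enzyme for full effect; nearly all actives have a fitted effect of over 40% in size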
# Target sequence (P25779 123-467 limits assumed): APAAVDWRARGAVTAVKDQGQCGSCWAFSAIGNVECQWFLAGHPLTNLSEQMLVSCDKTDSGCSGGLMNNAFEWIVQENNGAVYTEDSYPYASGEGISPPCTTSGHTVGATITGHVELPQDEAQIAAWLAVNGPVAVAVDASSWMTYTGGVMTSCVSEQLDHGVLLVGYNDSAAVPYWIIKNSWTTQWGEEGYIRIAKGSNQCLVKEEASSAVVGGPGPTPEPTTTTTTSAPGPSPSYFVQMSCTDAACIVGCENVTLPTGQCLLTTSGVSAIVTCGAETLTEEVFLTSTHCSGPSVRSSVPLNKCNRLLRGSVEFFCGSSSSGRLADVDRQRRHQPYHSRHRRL
#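 Purified cruzain at 1.5 nM, pre-incubated 15 min with compound at room temperature in 100 mM sodium acetate pH 5.5, 5 mM DTT, 0.00005% Triton X-100. Reaction started with 2 uM Z-FR-AMC; AMC fluorescence increase over 60 s gives rate.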
# Cruzain Triton: inhibitors of Trypanosoma cruzi cruzain with detergent; P25779; purified cruzain, Z-FR-AMC fluorescence, 0.01% Triton; Potency, µM, for the others: max response, negative = inhibition, usual class: inhibitors; hit rate 0.43% among 200,000; AID 1478;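 also: plate controls were neutral wells for no effect and buffer without enzyme for full effect; nearly all actives have a fitted effect of over 40% in size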
#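 Detergent-containing run (0.01% Triton X-100) in acetate buffer pH 5.5 with 5 mM DTT: enzyme at 1.5 nM final, 15 min compound preincubation at room temperature, then 2 uM Z-FR-AMC substrate. Activity taken as 60 s fluorescence increase at 360/450 nm.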
# Starred values were filed as active, the others as inactive; ? = inconclusive. Sampled rows, rich in hits. Any-hit rate of the full collection: about 2.6%. Calls follow the shape of the dose curve; as a rule, active = well fitted curve in the direction sought with a large enough effect; inconclusive = small, poorly fitted or top-dose-only effect, or another doubt; inactive = no such curve, though single readings can be large; an effect the other way counts as inactive or inconclusive. Potency is read from the fitted curve at half-maximal effect.
SMILES,Cruzain noTriton,Cruzain Triton
CCOC(=O)c1sc2ccccc2c1S(=O)(=O)N1CCN(c2cccc(OC)c2)CC1,-11.5%,-2.5%
CCOc1ccc(-c2cn3c(n2)sc2cc(C(=O)NCCCN4CCCCCC4)ccc23)cc1,2.8%,-1.8%
CCOC(=O)c1sc(NC(=O)CSc2nnnn2-c2ccccc2)c(C(=O)OCC)c1C,-16.8%,-3.4%
COC(=O)CN(C#N)c1nc(OC)nc(N(C)C)n1,20µM*,28.2µM*
CCCCN(C)CCNC(=O)c1c(C)oc2ncnc(N3CCOCC3)c12,-10.8%,-0.8%
CC(C)[C@H](NC(=O)c1ccccc1)C(=O)OCc1nc2scc(-c3ccccc3)c2c(=O)[nH]1,?,-5.9%
Fc1ccc(-c2ccc(CNCCSc3nnnn3-c3ccccc3)o2)cc1,-10.2%,1.4%
Cc1cc(C(=O)Nc2cnn(Cc3ccc(Cl)cc3Cl)c2)no1,-4.1%,-3.0%
COc1ccc(NC(=S)NNc2ccc([N+](=O)[O-])cc2S(=O)(=O)Nc2ccc(C)cc2C)cc1,25.1µM*,-13.5%
O=C1OCCN1C(=O)[C@H]1[C@H](c2ccc(Cl)cc2)C(c2ccccc2)=NN1c1ccc(Br)cc1,11.2µM*,-2.6%
Cc1cccc(C2=NN(c3ccc(Br)cc3)[C@@H](C(=O)N3CCOC3=O)[C@@H]2c2ccc(Cl)cc2)c1,8.91µM*,3.0%
CCOC(=O)c1c(O)c2c(n(Cc3ccco3)c1=O)CCCC2,4.5%,-0.3%
Cc1cccc(NC(=O)c2cc(S(=O)(=O)c3ccccc3)ccc2Cl)c1,-2.1%,-4.9%
COc1cc2c(cc1NS(=O)(=O)N1CCCC1)oc1ccccc12,13.8%,-8.0%
Cc1c(Cl)cccc1-c1ccc(CNCCSc2nnnn2-c2ccccc2)o1,7.94µM*,12.6µM*
Cc1ccc(C(=O)NC(=S)NNS(=O)(=O)c2ccc(C)cc2)cc1,-23.9%,?
COC(=O)c1ccc(C(=O)OC)c(NC(=O)c2c(-c3ccccc3)c(-c3ccccc3)nn(C)c2=O)c1,?,-5.1%
Clc1ccc2c(N3CCC(CCC4CCN(c5ncnc6cc(Cl)ccc56)CC4)CC3)ncnc2c1,-0.9%,-3.1%
NC(=S)Nc1nc2ccccc2[nH]c1=O,?,7.94µM*
c1cn2cc(CSC3CCCCC3)nc2s1,-4.1%,-0.7%
CCc1ccc(NC(=O)C(CC)Sc2nc3cc4c(cc3c(=O)n2Cc2ccco2)OCO4)cc1 (stereo not drawn),25.1µM*,6.5%
Cc1cc([P+](=O)O)c(C)n1-c1ccc(Br)cc1,20µM*,3.5%
Cn1cccc1/C=C1\SC(=S)N(NC(=O)c2ccccc2Cl)C1=O,12.7%,-9.9%
O=C(c1ccc2c(c1)N(Cc1cccc(Cl)c1)C(=O)c1ccccc1S2=O)N1CCN(c2cccc(C(F)(F)F)c2)CC1 (stereo not drawn),25.1µM*,-2.6%
Cc1ccc(NC(=S)NC(=O)c2ccc(-c3ccc(Cl)cc3)o2)c(O)c1,-25.6%,0.2%
SMILES,Cruzain noTriton,Cruzain Triton
O=C(COc1ccccc1)Nc1nc2ccccc2[nH]1,-14.2%,-3.9%
O=C(CSc1ccc2ccccc2c1)Nc1nc2ccccc2[nH]1,15.8µM*,-1.2%
COc1ccc(OC)c(Nc2nc(-c3cccs3)cs2)c1,?,-2.7%
COc1ccccc1-n1cc(-c2ccc(C)cc2)nc1S(=O)(=O)CC(=O)Nc1ccccc1C(F)(F)F,11.7%,1.7%
N#Cc1cccc(NC(=O)CSc2ccc3c4c(cccc24)C(=O)c2ccccc2-3)c1,10µM*,1.7%
Cc1ccc(N2CCN(C(=O)C3CCN(S(=O)(=O)c4ccc5c(c4)oc(=O)n5C)CC3)CC2C)cc1 (stereo not drawn),6.9%,1.4%
O=C1CCCC(C(C(=O)OCc2ccccc2)C(=O)OCc2ccccc2)C1 (stereo not drawn),2.1%,1.2%
Cc1cccc(CNc2nc(-c3ccoc3)nc3ccccc23)c1,?,-6.4%
COc1cc(-c2nc(S(=O)(=O)c3ccc(Br)cc3)c(N3CCOCC3)o2)cc(OC)c1OC,?,0.0%
COc1ccc(C2C(C#N)=C(N)Nc3nc4ccccc4n32)cc1 (stereo not drawn),?,1.1%
Cc1cccc(Cn2c(SCc3ccc(C(=O)N4CCCCCC4)cc3)nc3ccncc32)c1,2.3%,-16.2%
c1cncc(-c2nc(-n3ccnc3)c3ccccc3n2)c1,1.3%,3.7%
CCOc1ccc(N2C(=O)CC(S/C(N)=N/N=C/c3cccs3)C2=O)cc1 (stereo not drawn),10µM*,-0.2%
COc1cccc(CNC(=O)Cn2c(=O)cc(C)c3c(C)nn(C)c32)c1OC,-14.0%,2.4%
Cc1ccc(NC(=O)c2ccc(OC(=O)COc3ccc(Cl)cc3C)cc2)cc1,12.6µM*,7.0%
CCN(C#N)c1nc(NC(C)C)nc(NC(C)C)n1,7.0%,0.1%
CC(C)c1cnc2c(c1SCC(=O)Nc1ccccc1C(F)(F)F)c(=O)n(C)c(=O)n2C,4.8%,1.3%
Cc1ccc(-n2nc(C)c(C3C(C#N)=C(N)Oc4c3c(=O)oc3ccccc43)c2Cl)cc1 (stereo not drawn),20µM*,-0.2%
CCSc1ccccc1C(=O)Nc1ccc(-c2nc3ccccc3s2)c(O)c1,7.94µM*,1.1%
CCn1c2ccccc2c2cc(NC(=O)c3cccc([N+](=O)[O-])c3)ccc21,-4.5%,4.3%
Cc1ccc(Cn2c(=O)c3cccnc3n(CC(=O)Nc3cc(Cl)ccc3C)c2=O)cc1,-6.5%,0.4%
O=c1c(-c2ccc(Cl)cc2)nc2cnc(N3CCNCC3)nc2n1Cc1ccc(F)cc1,5.5%,0.1%
Cc1cccc(C)c1Nc1nn2c(=O)c3cc4c(cc3nc2s1)OCO4,-8.5%,-0.3%
COc1c(Cl)cc(Cl)cc1C(=O)Nc1cccc(-c2nc3ccccc3o2)c1C,-12.7%,2.9%
O=C(Cc1ccc(Cl)cc1)Nc1ccc(NC(=O)c2ccccc2)cc1,25.1µM*,0.9%
SMILES,Cruzain noTriton,Cruzain Triton
O=C1CCCN1CCCn1cnc2c([nH]c3ccc(F)cc32)c1=O,3.3%,-3.9%
COc1ccccc1C(=O)NCC(=O)OCC(=O)c1ccc2c(c1)-c1ccccc1C2,10µM*,?
C[C@@H](C(=O)Nc1ccc2ccccc2c1)[C@@H]1C[C@@]1(C)[C@@H](NC(=O)c1ccccc1)c1ccccc1,?,-1.6%
CCc1ccccc1Nc1sc(C(=O)c2ccccc2)c(N)c1S(=O)(=O)c1ccccc1,6.31µM*,-4.1%
COc1ccc(OC)c(C(C)NC(=O)Cn2c(=O)cc(C)c3c(C)nn(-c4ccc(C)cc4)c32)c1 (stereo not drawn),-2.0%,-0.7%
CCOC(=O)C1CCN(C(=O)Nc2ccc3nc(-c4ccco4)c(-c4ccco4)nc3c2)CC1,?,14.1µM*
COc1ccc(-n2nc(C(=O)Nc3cc(OC)c(OC)c(OC)c3)c(=O)n(C)c2=O)cc1,-12.9%,-0.1%
CCCSCCCNC(=O)c1ccc2c(c1)nc1n2CCCCC1,-0.5%,0.6%
CCOc1ccc(NC(=O)Cn2c(=O)nc(-c3ccccc3)c3ccccc32)cc1,-2.9%,0.7%
O=C1CCC=C1C(O)c1ccc2c(c1)OCO2 (stereo not drawn),-7.0%,3.1%

# Source: PubChem (National Center for Advancing Translational Sciences (NCATS))
